Measurements published in PubChem BioAssay (EPA / NIEHS).
Inconclusive results are not listed. Calls of active or inactive are those of the source. How the source made its calls, unless noted: active means hit-call score of the fitted dose curve at least 0.9, where 1 is the maximum; inconclusive means response in the unintended direction; inactive means score below 0.9.

How the values were obtained:
[1] = TOX21_p53_BLA_p2_viability: Viability Assessment in the Tox21 HCT-116 p53 Agonism Beta-lactamase Assay, Phase 2 (AID 2283591);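 further: compound exposure lasted 16 h at 37 °C; actives lower the ATP signal meaning cytotoxicity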
How it was run: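 HCT116 p53-bla cells, 4000/well, dosed after 5 h plating (217-fold dilution of DMSO stocks) and incubated 16 h at 37C. Viability taken as cellular ATP by CellTiter-Glo luminescence after 30 min RT; signal loss marks cytotoxicity.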

[2] = target: Cellular tumor antigen p53 (Homo sapiens) (UniProt P04637); assay: TOX21_p53_BLA_p2_ratio: Tox21 HCT-116 p53 Agonism Beta-lactamase Assay, Ratio, Phase 2 (AID 2283592)
How it was run: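 Ratio endpoint: beta-lactamase cleavage of CCF4-AM, blue (460 nm) over green (530 nm). HCT116 reporter line; 16 h treatment, 37C; substrate 2 h RT.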

[3] = TOX21_p53_BLA_p3_viability: Viability Assessment in the Tox21 HCT-116 p53 Agonism Beta-lactamase Assay, Phase 3 (AID 2283593);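 further: cells exposed to compound for 16 h before reading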
How it was run: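 HCT116 cells, 4000/well, dosed 5 h after plating by pin transfer (217-fold dilution from DMSO stock) and incubated 16 h at 37C, 5% CO2. Viability read as ATP luminescence with CellTiter-Glo after 30 min at room temperature.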

[4] = target: Cellular tumor antigen p53 (Homo sapiens) (UniProt P04637); assay: TOX21_p53_BLA_p3_ratio: Tox21 HCT-116 p53 Agonism Beta-lactamase Assay, Ratio, Phase 3 (AID 2283596)
How it was run: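 Cells were seeded at 4000/well, rested 5 h at 37C, then dosed with DMSO compound solutions (217-fold dilution) for 16 h. CCF4-AM substrate was loaded for 2 h at room temperature, and the 460/530 nm emission ratio was fitted for gain of signal versus DMSO.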

[5] = TOX21_p53_BLA_p4_viability: Viability Assessment in the Tox21 HCT-116 p53 Agonism Beta-lactamase Assay, Phase 4 (AID 2283597);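 further: hits lower the luminescence signal meaning cytotoxicity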
How it was run: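 Cytotoxicity was inferred from loss of CellTiter-Glo luminescence. HCT116 cells had been dosed with compounds after 5 h plating, incubated 16 h at 37C and 5% CO2, and exposed to the CCF4-AM substrate for 2 h.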

[6] = TOX21_p53_BLA_p5_viability: Viability Assessment in the Tox21 HCT-116 p53 Agonism Beta-lactamase Assay, Phase 5 (AID 2283600)
How it was run: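 Luciferase-coupled ATP quantitation of cells treated for 16 h (37C, 5% CO2) with test chemicals delivered in DMSO via a 217-fold dilution; 4000 cells/well; reagent incubated 30 min at room temperature before luminescence reading.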

[7] = target: Cellular tumor antigen p53 (Homo sapiens) (UniProt P04637); assay: TOX21_p53_BLA_p4_ratio: Tox21 HCT-116 p53 Agonism Beta-lactamase Assay, Ratio, Phase 4 (AID 2283601)
How it was run: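 HCT-116 p53 beta-lactamase reporter cells (4000/well) preincubated 5 h, then compound (217-fold dilution of DMSO stock) for 16 h at 37C. CCF4-AM substrate added 2 h at room temperature; 460/530 nm emission ratio fitted upward versus DMSO.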

[8] = system: Brachyury (BRA) Protein Expression, Deisenroth Lab, TBXT (gene 6862); assay: CCTE_Deisenroth_DEVTOX-GLR_legacy_Bra: (Legacy) CCTE's DevTox GLR-Endo Assay Evaluation of Brachyury (BRA) Protein Expression, Deisenroth Lab (AID 2284329; active means hit-call score of the fitted dose curve at least 0.9, where 1 is the maximum; inactive means score below 0.9)
How it was run: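 Readout: percent Bra+ cells by high-content fluorescence imaging, Bra+ meaning mean intensity 5x BMAD over pluripotent control median. RUES2-GLR cells dosed twice over 48 h differentiation; DMSO-control median subtracted before concentration-response fitting.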

[9] = CCTE_Deisenroth_DEVTOX-GLR_legacy_CellCount: (Legacy) Viability Assessment in CCTE's DevTox GLR-Endo Assay, Deisenroth Lab (AID 2284331; active means hit-call score of the fitted dose curve at least 0.9, where 1 is the maximum; inactive means score below 0.9); conditions: actives raise or lower the signal
How it was run: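 Viability is taken from imaged nuclei counts in fixed RUES2-GLR cultures after 48 h of differentiation under two 24 h-spaced chemical exposures, 10 concentrations from 1 nM to 200 uM, gain or loss versus DMSO baseline.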

[10] = system: SRY-box transcription factor 17 (SOX17) Protein Expression, Deisenroth Lab, SOX17 (gene 64321); assay: CCTE_Deisenroth_DEVTOX-GLR_legacy_Sox17: (Legacy) CCTE's DevTox GLR-Endo Assay Evaluation of SRY-box transcription factor 17 (SOX17) Protein Expression, Deisenroth Lab (AID 2284341; active means hit-call score of the fitted dose curve at least 0.9, where 1 is the maximum; inactive means score below 0.9); conditions: actives raise or lower the signal
How it was run: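 Endoderm-differentiation readout in RUES2-GLR human pluripotent cells at 48 h, concentrations spanning 1 nM - 200 uM. Sox17-positive cells divided by total cell count; gain or loss relative to DMSO solvent control, n=4 experimental replicates.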

[11] = system: SRY-box transcription factor 2 (SOX2) Protein Expression, Deisenroth Lab, SOX2 (gene 6657); assay: CCTE_Deisenroth_DEVTOX-GLR_legacy_Sox2: (Legacy) CCTE's DevTox GLR-Endo Assay Evaluation of SRY-box transcription factor 2 (SOX2) Protein Expression, Deisenroth Lab (AID 2284346; active means hit-call score of the fitted dose curve at least 0.9, where 1 is the maximum; inactive means score below 0.9)
How it was run: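 Read-out: fraction of Sox2+ cells by high-content fluorescence imaging of fixed RUES2-GLR cells after 48 h differentiation with two 24 h-spaced exposures. Positivity cutoff 5x BMAD above endoderm control median; 0.2% DMSO median subtracted.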

[12] = system: SRY-box transcription factor 2 (SOX2) Protein Expression, Deisenroth Lab, SOX2 (gene 6657); assay: CCTE_Deisenroth_DEVTOX-GLR_Endo_SOX2: CCTE's DevTox GLR-Endo Assay Evaluation of SRY-box transcription factor 2 (SOX2) Protein Expression, Deisenroth Lab (AID 2284412)
How it was run: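 Endpoint is percent SOX2-positive cells (SOX2+ count/total cells) minus 0.2% DMSO control, from high-content imaging of fixed, nuclear-stained RUES2-GLR cells. Dosing twice at 24 h intervals over 48 h differentiation, 1 nM–200 uM in 10 points.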

[13] = system: SRY-box transcription factor 17 (SOX17) Protein Expression, Deisenroth Lab, SOX17 (gene 64321); assay: CCTE_Deisenroth_DEVTOX-GLR_Endo_SOX17: CCTE's DevTox GLR-Endo Assay Evaluation of SRY-box transcription factor 17 (SOX17) Protein Expression, Deisenroth Lab (AID 2284413; active means hit-call score of the fitted dose curve at least 0.9, where 1 is the maximum; inactive means score below 0.9)
How it was run: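 Human RUES2-GLR cells carrying an inducible fluorescent reporter are differentiated in defined media for 48 h and dosed twice, 24 h apart. After fixation and nuclear staining, imaging yields SOX17+ cell percentage relative to 0.2% DMSO-treated differentiated cells.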

[14] = CCTE_Deisenroth_DEVTOX-GLR_Endo_CellCount: Viability Assessment in CCTE's DevTox GLR-Endo Assay, Deisenroth Lab (AID 2284420; active means hit-call score of the fitted dose curve at least 0.9, where 1 is the maximum; inactive means score below 0.9)
How it was run: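 RUES2-GLR human pluripotent cells seeded 24 h, then differentiated 48 h with two chemical exposures at 24 h intervals (10-point, 1 nM - 200 uM). Fixed, nuclear-stained, imaged; nuclei counts give % change in cell count versus 0.2% DMSO.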

[15] = system: SRY-box transcription factor 17 (SOX17) Protein Expression, Deisenroth Lab, SOX17 (gene 64321); assay: CCTE_Deisenroth_DEVTOX-GLR_Pluri_SOX17: CCTE's DevTox GLR-Pluri Assay Evaluation of SRY-box transcription factor 17 (SOX17) Protein Expression, Deisenroth Lab (AID 2284427)
How it was run: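 RUES2-GLR human pluripotent cells were seeded 24 h, then differentiated 48 h in defined media with two chemical exposures 24 h apart (10-point series, 1 nM - 200 uM). Fixed, nuclear-stained cells were imaged; %SOX17+ cells minus 0.2% DMSO control reported.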

[16] = system: Brachyury (BRA) Protein Expression, Deisenroth Lab, TBXT (gene 6862); assay: CCTE_Deisenroth_DEVTOX-GLR_Pluri_BRA: CCTE's DevTox GLR-Pluri Assay Evaluation of Brachyury (BRA) Protein Expression, Deisenroth Lab (AID 2284429)
How it was run: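 RUES2-GLR reporter line; 48 h mesoderm differentiation; two exposures, 24 h apart; 1 nM - 200 uM, 10 points; nuclear stain, high-content imaging, 5 fields/well; endpoint = %BRA+ cells of total count minus 0.2% DMSO; n=4.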

[17] = CCTE_Deisenroth_DEVTOX-GLR_Pluri_CellCount: Viability Assessment in CCTE's DevTox GLR-Pluri Assay Evaluation of Total Cell Counts, Deisenroth Lab (AID 2284430; active means hit-call score of the fitted dose curve at least 0.9, where 1 is the maximum; inactive means score below 0.9)
How it was run: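 Cytotoxicity readout: fluorescent nuclei counts by high-content imaging, expressed as percent change relative to 0.2% DMSO. Human RUES2-GLR pluripotent line differentiated 48 h, dosed twice at 24-h intervals across 1 nM - 200 uM (10 points).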

[18] = target: Cellular tumor antigen p53 (Homo sapiens) (UniProt P04637); assay: TOX21_p53_BLA_p5_ratio: Tox21 HCT-116 p53 Agonism Beta-lactamase Assay, Ratio, Phase 5 (AID 2283599)
How it was run: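 HCT-116 p53-bla cells (4000/well) plated 5 h, dosed with compound (217-fold DMSO dilution) for 16 h at 37 C; CCF4-AM substrate 2 h at room temperature. Activity is the 460/530 nm emission ratio (405 nm excitation), fitted in gain-of-signal direction versus DMSO.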

Cellular tumor antigen p53 (Homo sapiens), sequence (P04637 whole entry, looked up): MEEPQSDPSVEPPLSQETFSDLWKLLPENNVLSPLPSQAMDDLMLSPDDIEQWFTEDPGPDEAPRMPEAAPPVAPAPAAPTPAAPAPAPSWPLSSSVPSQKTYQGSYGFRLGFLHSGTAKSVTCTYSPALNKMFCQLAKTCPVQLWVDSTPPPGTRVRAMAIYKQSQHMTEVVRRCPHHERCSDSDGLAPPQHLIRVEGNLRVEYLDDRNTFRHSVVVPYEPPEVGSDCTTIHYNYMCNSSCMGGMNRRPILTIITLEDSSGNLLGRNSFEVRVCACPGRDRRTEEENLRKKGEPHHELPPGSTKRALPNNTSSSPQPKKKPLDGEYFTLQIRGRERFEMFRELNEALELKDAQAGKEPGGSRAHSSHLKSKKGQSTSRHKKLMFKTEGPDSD

Which results are given for Cc1nc(Nc2ncc(C(=O)Nc3c(C)cccc3Cl)s2)cc(N2CCN(CCO)CC2)n1?
outcome [1]: inactive; AC50 [2]: 26.8 µM (active); AC50 [3]: 33.4 µM (active); AC50 [4]: 36.5 µM (active); AC50 [5]: 35.5 µM (active); outcome [6]: inactive; AC50 [7]: 22.8 µM (active); AC50 [8]: 3.19 µM (active); AC50 [9]: 0.0582 µM (active); AC50 [10]: 0.811 µM (active); AC50 [11]: 151 µM (active); AC50 [12]: 3.15 µM (active); AC50 [13]: 0.633 µM (active); AC50 [14]: 0.0574 µM (active); AC50 [15]: 0.017 µM (active); AC50 [16]: 0.0529 µM (active); AC50 [17]: 0.0132 µM (active)

Which outcome [1] does the source give for COC(=O)[C@H]1[C@H]2C[C@H]3c4[nH]c5ccccc5c4CCN3C[C@H]2CC[C@@H]1O here?
The outcome was “inactive”.

What about the outcome [2] of the same compound?
Its outcome is “inactive”.

And the outcome [3]?
The outcome was “inactive”.

And the outcome [4]?
The outcome was “inactive”.

And the outcome [18]?
Its outcome is “inactive”.
